Marburg entry inh: inhibitors of Marburg virus binding or cell entry; Marburg virus pseudotyped entry inhibition, cell reporter; Potency, µM (titrated, usually from 37.8 µM), actives largely listed as inhibitors; 1.8% of 300,000 active; calls by dose curve; tested in HEK293 cells
HCV inhibitor: inhibitors of hepatitis C virus infection | Huh7.5.1 HCVcc-Cre infection, luciferase reporter, 44 h | Potency, µM (doses to about 41.8 µM), actives largely listed as inhibitors | 3.4% of 340,000 active | AID 651820
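Seed cells (1,000/well) for 4 h; treat with compound and infect with HCVcc-Cre, moi about 0.5. Incubate 44 h, then detect luciferase activity.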
FMDV antiviral: foot and mouth disease virus antiviral activity; FMDV antiviral cell-based qHTS; Potency, µM (doses to about 57.9 µM), most hits filed as inhibitors; 1.2% of 410,000 active; calls by dose curve; tested in HEK293T cells; also: read-out not given here; nearly all actives have a fitted effect of over 45% in size
RE007 growth inh: less growth of the S. pombe RE007 Vpr strain; S. pombe RE007 Vpr strain, BacTiter-Glo ATP luminescence, 24 h; Potency, µM (doses to about 92.2 µM), hits mostly inhibitors; AID 651644; 0.21% of 360,000 active; active = well fitted falling curve with a large enough effect; inconclusive = small, poorly fitted or top-dose-only effect; inactive = no such curve, though single readings can be large or run the other way; also: nearly all actives have a fitted effect of over 50% in size
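Fission yeast strain RE007, carrying one chromosomally integrated HIV-1 vpr copy, was seeded at OD 0.01 in PMG+AL medium with 23 nL pinned compound. After 24 h at 30 °C and 99% humidity, viability was read by BacTiter-Glo luminescence.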
Lassa entry inh: inhibitors of Lassa virus binding or cell entry; Lassa virus pseudotype entry inhibition, cell reporter; Potency, µM (top dose mostly 37.9 µM), most hits filed as inhibitors; 1.2% of 300,000 active; AID 540256; calls by dose curve; tested in HEK293 cells; also: nearly all actives have a fitted effect of over 50% in size
Sm TGR inh: blocks Schistosoma mansoni thioredoxin glutathione reductase | 3% of 360,000 active | Q962Y6 | purified TGR, DTNB reduction, TNB absorbance 405 nm | Potency, µM (series often up to 114 µM), usual class: inhibitors; also: nearly all actives have a fitted effect of over 60% in size
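TGR 20 nM + NADPH 100 uM (dispensed conc.), cpd preinc 15 min RT; start with NADPH (500 uM addition) then DTNB (15 mM addition). Kinetic TNB absorbance, 405 nm filter. Four-parameter Hill fit across titration.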
Hits are given with their value; 0 = inactive; ? = inconclusive; - = not tested or not shown; [ ] = another dose, or the depositor's remark. The list is not random: actives were taken first. Their share in the collection is about 7.2%. Unless noted, calls follow the shape of the dose curve; as a rule, active = well fitted curve in the direction sought with a large enough effect; inconclusive = small, poorly fitted or top-dose-only effect, or another doubt; inactive = no such curve, though single readings can be large; an effect the other way counts as inactive or inconclusive.

SMILES | Marburg entry inh | HCV inhibitor | FMDV antiviral | RE007 growth inh | Lassa entry inh | Sm TGR inh
CC(C)CC1NC(C(=O)O)Cc2c1[nH]c1ccccc21 (stereo unspecified) | 0 | 0 | 0 | 0 | 0 | 0
Cc1cc(O)c(C(C)C)cc1N=Nc1ccccc1C(=O)O | 0 | 0 | ? | 0 | 0 | 0
CN1CCc2c(sc3c2C(=O)NC(c2ccccc2)N3)C1 (stereo unspecified) | 0 | 0 | 0 | 0 | ? | 0
CCC(=O)N1CCc2cc(Br)cc(S(=O)(=O)NCCc3cccc(C)c3)c21 | - | - | 0 | - | 0 | 0
CC1Cc2ccccc2N1S(=O)(=O)c1cccc(C(=O)NCCCO)c1 (stereo unspecified) | 0 | 0 | 0 | 0 | 0 | 0
Cc1ccc(CN(C)C(=O)c2ccc(S(=O)(=O)N(C)c3ccccc3)cc2)o1 | ? | ? | 0 | 0 | ? | 11µM
CC(C)(C=O)C1=CC(=O)c2ccccc2C1=O | ? | 7.1µM | 35µM | 8.9µM | ? | 3.2µM
S=C(NNc1ccnc2cc(Cl)ccc12)Nc1ccc(Cl)cc1Cl | - | 5.6µM | ? | 0 | - | 0
O=S1(=O)c2ccccc2C(CCO)N1Cc1ccccc1 (stereo unspecified) | - | 0 | 0 | 0 | - | 28µM
CCN(CC(=O)Nc1ccc2c(c1)OCCO2)C(=O)COc1cc(C)ccc1Cl | 0 | ? | 0 | 0 | 0 | 0
CCSc1nnc(N2C(=O)C(O)=C(C(=O)c3ccco3)C2c2cccc(OC)c2)s1 (stereo unspecified) | - | 0 | 0 | 0 | - | ?
COc1ccc2c(CC#N)c[nH]c2c1 | 0 | 0 | 0 | 0 | 0 | 50µM
Cc1c(-c2ccc(O)cc2)nn(-c2ccc(O)cc2)c1-c1ccc(OCCN2CCCCC2)cc1 | - | - | 0 | - | - | -
CN1CCN(CC(O)COC(c2ccc(Cl)cc2)c2ccc(Cl)cc2)CC1 (stereo unspecified) | - | 5µM | 0 | 0 | - | 0
O=C(NCc1ccc2c(c1)CCN2C(=O)c1ccc(Cl)cc1)c1ccco1 | - | - | 0 | - | ? | 0
O=C(NCCc1ccc(Cl)cc1)c1cccn1-c1nnc(N2CCCC2)s1 | - | - | 0 | - | 0 | 0
Cc1cc2n(c1)CCn1c(C)ccc1-2 | 0 | 0 | - | - | - | 45µM
Nc1ccc(Cc2ccc(N)c(O)c2)cc1O | 0 | 0 | 0 | 0 | 0 | 39.8µM
c1ccc(CNc2nc(NCc3ccccc3)c3ccccc3n2)cc1 | ? | ? | ? | 0 | 10µM | 0
C/C(=N/NC(=O)c1ccc(C)s1)c1cccc(NC(=O)c2ccoc2C)c1 | - | 11µM | 0 | 0 | - | ?
O=C(O)c1cc(-c2ccccc2)n[nH]1 | - | 0 | 0 | - | - | 0
CC1=CC(=O)c2ccccc2C1=O | 0 | 0 | 0 | 0[18.4 µM] | 0 | 28µM
CCOC(=O)c1c(NC(=O)CSc2cn(CCNC(=O)c3ccccc3OC)c3ccccc23)sc2c1CCC2 | 12.6µM | - | 0 | - | ? | 0
CCOC(=O)[C@]12C[C@]3(C)CCN(C(=O)N[C@@H]1c1ccccc1)[C@@H]32 | 0 | - | - | - | - | -
Cc1cc(C)c2cc(CN(CC3CCCO3)C(=S)NCc3ccco3)c(=O)[nH]c2c1 (stereo unspecified) | 0 | ? | 0 | 0 | 0 | 0
SMILES | Marburg entry inh | HCV inhibitor | FMDV antiviral | RE007 growth inh | Lassa entry inh | Sm TGR inh
Cc1ccc(C(C)CCN2CCC(n3nccc3NC(=O)c3ccccc3)CC2)o1 (stereo unspecified) | 0 | ? | 0 | 0 | 0 | 35µM
C[C@@H]1NCCc2cc(O)c(O)cc21 | - | 0 | 0 | 0 | - | 45µM
CCCCOC(=O)c1cccc(NC(=O)/C=C/c2ccccc2Cl)c1 | - | - | ? | - | 0 | 0
Cc1ccc(N2CCN(C(=O)C(=O)c3cccc([N+](=O)[O-])c3)CC2)cc1 | - | - | 0 | 0 | - | -
O=C(NC1CC(=O)N(c2ccccc2)C1)c1cccs1 (stereo unspecified) | - | - | 0 | - | 0 | 0
Oc1c(C=Nc2ccccc2Cl)[nH]c2ccccc12 | ? | 0 | ? | 0 | ? | 50µM
